Assay [1] is described as follows: Nuclear factor erythroid 2-related factor 2/antioxidant responsive element (Nrf2/ARE) small molecule agonists: qHTS cell viability counter screen in human keratinocytes (AID 1919968; active = well fitted curve in the direction sought with a large enough effect in the repeat runs; an effect the other way counts as inactive or inconclusive; note: nearly all actives have a fitted effect of over 55% in size). The method, boiled down: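 Seed 1,500 KeratinoSens cells per well, then incubate 5 h at 37 C/5% CO2. Add compounds in DMSO and incubate 23 h. Add CellTiter-Fluor, wait 1 h and read fluorescence.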
(qHTS replaces the single test concentration by a dilution series.)

A short description of assay [2]: Nuclear factor erythroid 2-related factor 2/antioxidant responsive element (Nrf2/ARE) small molecule agonists: luciferase reporter gene qHTS assay in human keratinocytes (AID 1919969). Note: nearly all actives have a fitted effect of over 35% in size. Note: potency is the fitted concentration of half-maximal effect. A general note: A reporter such as luciferase makes a cellular process visible.
The target in assay [3] is Gonadotropin-releasing hormone receptor (Homo sapiens) (UniProt P30968). Briefly: Human gonadotropin-releasing hormone receptor (GnRHR) small molecule agonists, calcium flux assay in GnRHR-HEK293 cells (AID 1920063). Note: nearly all actives have a fitted effect of over 35% in size. The method, boiled down: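 Cells: HEK293 stably expressing human GnRHR. Steps: overnight (18 h) culture, 1 h calcium dye loading at 37 C, compound addition, kinetic fluorescence read at 480/540 nm. Each compound tested at 15 concentrations in triplicate.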

Assay [4] has as its target KiSS-1 receptor (Homo sapiens) (UniProt Q969F8). Briefly: Human kisspeptin (KISS1R) small molecule agonists, calcium flux assay in KISS1R-HEK293 cells (AID 1920064; active = well fitted curve in the direction sought with a large enough effect in the repeat runs; an effect the other way counts as inactive or inconclusive). The method, boiled down:
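Cells plated and incubated 18 h; dye added, 1 h at 37 C; compounds in DMSO pinned in; signal read at 480/540 nm every second for 3 min. Each compound tested at 15 concentrations in triplicate.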
In general terms: A change in cytosolic calcium serves as a functional read-out for many receptors and channels.

Assay [5] is described as follows: G protein-coupled receptor (GPCR) small molecule agonists, calcium flux assay: HEK293 wild type cell line counter screen (AID 1920065). The method, boiled down: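 Counter-screen of the Tox21 10K library for non-specific calcium release: dye-loaded cells received compounds in DMSO and were monitored by kinetic fluorescence (480/540 nm, 3 min). Fifteen concentrations, run in triplicate.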

Assay [6] is described as follows: p53 small molecule agonists, cell-based qHTS assay with human liver microsomes (AID 1963577). The method, boiled down: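 In this qHTS, p53 response-element beta-lactamase cells receive test compound together with a microsome/NADPH activating system (0.5 mg/mL final each) and are incubated 16 h at 37 C before LiveBLAzer fluorescence detection.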
A short description of assay [7]: p53 small molecule agonists, cell-based qHTS assay with rat liver microsomes (AID 1963578). The method, boiled down: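 Agonist mode in p53RE-bla reporter cells, with compounds co-incubated 16 h at 37 C alongside 0.5 mg/mL rat liver microsomes and 0.5 mg/mL NADPH (final), followed by a 2 h LiveBLAzer detection step.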
A short description of assay [8]: p53 small molecule agonists, cell-based qHTS assay with human liver microsomes: qHTS cell viability counter screen (AID 1963579). Note: nearly all actives have a fitted effect of over 45% in size. The method, boiled down: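 Metabolically activated exposure: compounds, human liver microsomes and NADPH (0.5 mg/mL final apiece) were added to p53RE-bla cells seeded 5 h earlier, left 16 h at 37 C, and then assessed for viability by CellTiter-Glo luminescence.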

The nature of assay [9]: p53 small molecule agonists, cell-based qHTS assay with rat liver microsomes: qHTS cell viability counter screen (AID 1963580). Note: nearly all actives have a fitted effect of over 45% in size. The method, boiled down:
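In HCT-116 cells carrying a p53 response element-bla reporter, compounds were metabolically activated in situ by rat liver microsomes with NADPH over 16 h. Cell ATP content then served as the cytotoxicity measure.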

The nature of assay [10]: p53 small molecule agonists, cell-based qHTS assay: qHTS cell viability counter screen (AID 1963581). Note: nearly all actives have a fitted effect of over 45% in size. The method, boiled down: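 Cells: HCT-116 with p53 response element-driven beta-lactamase. Treatment: 16 h, 37 C, compounds in DMSO. Read: CellTiter-Glo luminescence after 30 min RT.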
The target of assay [11] is 5-hydroxytryptamine receptor 2A (Homo sapiens) (UniProt P28223). Briefly: 5-hydroxytryptamine receptor 2A (HTR2A) small molecule agonists, cell-based qHTS assay (AID 1963587). Note: nearly all actives have a fitted effect of over 30% in size. The method, boiled down:
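HTR2A-CHO cells, plated 18 h at 37 C/5% CO2, dye-loaded 1 h at 37 C; compounds in DMSO added by pin tool (agonist mode). Intracellular calcium flux read as kinetic fluorescence on FDSS over 2 min at 1 s intervals.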

The target of assay [12] is Muscarinic acetylcholine receptor M1 (Homo sapiens) (UniProt P11229). Briefly: Cholinergic receptor muscarinic 1 (CHRM1) small molecule antagonists, cell-based qHTS assay (AID 1963588). Note: nearly all actives have a fitted effect of over 40% in size. The method, boiled down: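 CHRM1-CHO calcium-flux assay, antagonist mode. Cells were seeded 18 h, dye-loaded 1 h at 37 C and given compound for 5 min at RT, then acetylcholine was added at 50nM. FDSS fluorescence was read 3 min; 15 concentrations, three runs.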

The target is the same in assay [13]. As to the kind of experiment: Cholinergic receptor muscarinic 1 (CHRM1) small molecule agonists, cell-based qHTS assay (AID 1963589). Note: nearly all actives have a fitted effect of over 35% in size. The method, boiled down:
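Agonist-mode qHTS in CHO cells stably carrying human muscarinic M1. Intracellular calcium is tracked by fluorescence every second after compound transfer; each compound runs at 15 concentrations in three independent runs.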

Assay [14] in a line: cAMP Responsive Elements (CRE) small molecule agonists, cell-based qHTS assay (AID 1963590). The method, boiled down:
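Agonist mode qHTS in CRE-bla HEK 293T cells: compounds dosed from DMSO for 3 h at 37 C/5% CO2, followed by LiveBLAzer B/G FRET substrate for 2 h at room temperature.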

A short description of assay [15]: cAMP Responsive Elements (CRE) small molecule antagonists, cell-based qHTS assay (AID 1963591; active = well fitted inhibition curve with a large enough effect in the signal ratio in the repeat runs, not every such curve was filed as active; the % refers to the signal ratio). The method, boiled down: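 Antagonist mode: test compounds are co-incubated with the adenylyl cyclase activator NKH477 (0.25 uM final) on CRE-bla HEK293T cells for 3 h at 37 °C, followed by LiveBLAzer substrate loading.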
Assay [16] addresses Beta-2 adrenergic receptor (Homo sapiens) (UniProt P07550). As to the kind of experiment: Adrenergic beta2 receptor (ADRB2) small molecule antagonists, cell-based qHTS assay (AID 1963592). Note: series mostly up to about 92 µM; nearly all actives have a fitted effect of over 50% in size. The method, boiled down: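 Cells (CHO, stable ADRB2 overexpression) incubated 18-20hr at 37C; compounds added from DMSO; agonist mix (1nM isoproterenol, 100uM IBMX, 25uM Ro-20-1724) added; 0.5hr RT; d2-cAMP and anti-cAMP-cryptate added; 1hr RT; 665/615 nm read.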

Assay [17] shares this target. As to the kind of experiment: Adrenergic beta2 receptor (ADRB2) small molecule agonists, cell-based qHTS assay (AID 1963593).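 Note: CHO cells stably overexpressing human ADRB2.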 The method, boiled down:
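CHO cells stably over-expressing ADRB2 were plated overnight at 37C, then dosed with compounds plus a stimulation mix containing 100uM IBMX and 25uM Ro-20-1724 for 0.5hr at room temperature. cAMP was measured by HTRF competition, 1hr.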

Assay [18] concerns the target D(2) dopamine receptor (Homo sapiens) (UniProt P14416). As to the kind of experiment: Dopamine D2 receptor (DRD2) small molecule agonists, cell-based qHTS assay (AID 1963594). Note: nearly all actives have a fitted effect of over 35% in size. The method, boiled down:
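HEK293 cells stably expressing DRD2 were cultured 24 h at 37 C, then given Ro20-1724 (0.1 mM final) and compounds for 10 min at room temperature. NKH477 (200nM) was then added for 30 min. cAMP was read by HTRF.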

For assay [19] the target is unchanged. Briefly: Dopamine D2 receptor (DRD2) small molecule antagonists, cell-based qHTS assay (AID 1963595; active = well fitted inhibition curve with a large enough effect in the signal ratio in the repeat runs, with a control signal flat; the % refers to the signal ratio). The method, boiled down:
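Cells were plated and grown for 24 h at 37 °C. Ro20-1724 (0.1 mM final) went in first, then compound for 10 min. NKH477 (200 nM) with quinpirole (12 nM) followed for 30 min at RT, then HTRF detection reagents for 1 h.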

Assay [20] in a line: p53 small molecule agonists, cell-based qHTS assay (AID 1963582; active = well fitted activation curve with a large enough effect in the signal ratio in the repeat runs, not every such curve was filed as active; the % refers to the signal ratio). The method, boiled down:
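Quantitative HTS in p53RE-bla cells: after a 5 h settling period, compounds delivered in DMSO were left on cells for 16 h at 37 C, and reporter induction was measured as fluorescence following 2 h substrate loading.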

Records with an inconclusive call do not appear. The source made the active and inactive calls. Unless noted, calls come from the whole dose curve.

Chain of 5-hydroxytryptamine receptor 2A (Homo sapiens) (P28223 whole entry, looked up): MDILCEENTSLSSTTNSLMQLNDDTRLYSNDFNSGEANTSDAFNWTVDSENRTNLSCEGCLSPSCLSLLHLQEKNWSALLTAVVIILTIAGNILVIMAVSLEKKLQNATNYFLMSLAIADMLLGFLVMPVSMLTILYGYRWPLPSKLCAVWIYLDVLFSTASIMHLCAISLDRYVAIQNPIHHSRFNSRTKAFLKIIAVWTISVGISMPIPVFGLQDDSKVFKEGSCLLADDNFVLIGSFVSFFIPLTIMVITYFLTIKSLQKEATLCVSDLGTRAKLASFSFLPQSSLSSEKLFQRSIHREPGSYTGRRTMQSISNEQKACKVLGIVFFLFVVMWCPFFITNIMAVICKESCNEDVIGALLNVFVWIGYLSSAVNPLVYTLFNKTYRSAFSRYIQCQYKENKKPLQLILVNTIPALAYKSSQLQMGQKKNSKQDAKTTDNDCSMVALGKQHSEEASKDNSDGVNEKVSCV
Chain of KiSS-1 receptor (Homo sapiens) (Q969F8 whole entry, looked up): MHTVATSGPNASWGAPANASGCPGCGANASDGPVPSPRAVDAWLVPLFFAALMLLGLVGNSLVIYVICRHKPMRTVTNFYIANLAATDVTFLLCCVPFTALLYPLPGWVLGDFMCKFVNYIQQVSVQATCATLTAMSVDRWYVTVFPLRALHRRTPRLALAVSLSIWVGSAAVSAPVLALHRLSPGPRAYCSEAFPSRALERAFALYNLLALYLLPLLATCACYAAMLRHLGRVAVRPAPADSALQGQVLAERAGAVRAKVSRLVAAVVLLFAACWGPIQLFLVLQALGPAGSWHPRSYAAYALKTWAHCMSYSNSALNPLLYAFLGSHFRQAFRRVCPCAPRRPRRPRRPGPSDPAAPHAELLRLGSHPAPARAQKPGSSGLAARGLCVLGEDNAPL
Chain of Gonadotropin-releasing hormone receptor (Homo sapiens) (P30968 whole entry, looked up): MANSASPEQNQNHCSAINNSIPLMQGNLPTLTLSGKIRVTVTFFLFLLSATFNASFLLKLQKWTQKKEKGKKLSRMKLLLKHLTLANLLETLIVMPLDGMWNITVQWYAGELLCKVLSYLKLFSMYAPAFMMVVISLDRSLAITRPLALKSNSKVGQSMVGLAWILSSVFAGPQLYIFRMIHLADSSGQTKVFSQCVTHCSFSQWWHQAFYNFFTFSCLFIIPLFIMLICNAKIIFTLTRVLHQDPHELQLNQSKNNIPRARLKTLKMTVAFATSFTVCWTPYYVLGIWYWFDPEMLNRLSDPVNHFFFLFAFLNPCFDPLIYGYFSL
Chain of Muscarinic acetylcholine receptor M1 (Homo sapiens) (P11229 whole entry, looked up): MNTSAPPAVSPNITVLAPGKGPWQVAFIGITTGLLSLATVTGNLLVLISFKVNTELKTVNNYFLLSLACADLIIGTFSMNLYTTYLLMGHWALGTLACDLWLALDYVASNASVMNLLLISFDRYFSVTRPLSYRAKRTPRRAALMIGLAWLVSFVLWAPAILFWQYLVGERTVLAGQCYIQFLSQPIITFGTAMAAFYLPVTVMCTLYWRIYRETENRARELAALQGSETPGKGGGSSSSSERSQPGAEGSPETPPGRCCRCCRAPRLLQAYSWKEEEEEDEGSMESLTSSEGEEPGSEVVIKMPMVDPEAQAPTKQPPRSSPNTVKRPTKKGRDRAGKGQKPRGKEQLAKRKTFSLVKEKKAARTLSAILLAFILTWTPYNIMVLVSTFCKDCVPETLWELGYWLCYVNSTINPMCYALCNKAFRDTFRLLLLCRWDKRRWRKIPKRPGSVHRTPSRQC
Chain of D(2) dopamine receptor (Homo sapiens) (P14416 whole entry, looked up): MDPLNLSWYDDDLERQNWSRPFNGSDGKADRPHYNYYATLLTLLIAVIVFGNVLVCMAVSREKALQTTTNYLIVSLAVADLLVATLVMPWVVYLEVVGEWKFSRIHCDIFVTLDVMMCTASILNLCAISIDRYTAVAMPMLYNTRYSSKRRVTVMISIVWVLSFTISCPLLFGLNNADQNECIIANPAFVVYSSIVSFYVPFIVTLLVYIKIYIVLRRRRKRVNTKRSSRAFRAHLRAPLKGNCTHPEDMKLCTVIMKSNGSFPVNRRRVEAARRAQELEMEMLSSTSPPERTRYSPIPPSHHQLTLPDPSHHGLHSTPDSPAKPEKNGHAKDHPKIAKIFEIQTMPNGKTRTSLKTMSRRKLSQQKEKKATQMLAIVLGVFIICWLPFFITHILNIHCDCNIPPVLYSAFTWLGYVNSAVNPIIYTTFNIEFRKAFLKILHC
Chain of Beta-2 adrenergic receptor (Homo sapiens) (P07550 whole entry, looked up): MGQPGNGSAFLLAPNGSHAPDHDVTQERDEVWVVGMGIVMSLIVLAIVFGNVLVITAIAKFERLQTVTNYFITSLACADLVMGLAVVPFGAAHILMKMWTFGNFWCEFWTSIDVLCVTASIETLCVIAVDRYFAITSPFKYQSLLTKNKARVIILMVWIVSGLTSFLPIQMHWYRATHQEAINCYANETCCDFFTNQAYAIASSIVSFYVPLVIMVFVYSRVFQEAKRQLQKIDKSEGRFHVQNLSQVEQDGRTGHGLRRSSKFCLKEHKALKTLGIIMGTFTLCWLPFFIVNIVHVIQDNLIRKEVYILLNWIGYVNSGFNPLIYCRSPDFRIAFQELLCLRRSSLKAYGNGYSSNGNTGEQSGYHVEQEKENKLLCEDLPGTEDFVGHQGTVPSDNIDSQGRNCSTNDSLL

For `ON(Cc1ccccc1)Cc1ccccc1`, the Potency result in assay [1], in assay [2], in assay [3], in assay [4], in assay [5] and in [6] was “inactive” each time. Further, the Potency entry in assay [7], in assay [8], in [9], in assay [10], in [11] and in assay [12] was “inactive” each time. In addition, the Potency entry in assay [13], in [14], in assay [15], in [16], in [17] and in assay [18] was “inactive” throughout. Further, in assay [19], the Potency entry was “inactive”.
For the molecule `CC1C(C)(C)C2=C(C(=O)CCC2)C1(C)C` (configuration not stated), the Potency entry in assay [1], in assay [2], in [3], in assay [4], in [5] and in assay [6] was “inactive” throughout. Also, the Potency entry in assay [7], in assay [8], in assay [9], in [10], in [11] and in assay [12] was “inactive” in each case. In addition, the Potency entry in assay [13], in assay [14], in assay [15], in assay [16], in assay [17] and in assay [18] was “inactive” each time. Besides, the Potency result in assay [19] is “inactive”.
Take `Oc1ccc(OCc2ccccc2)cc1`: the Potency result in [1], in assay [3], in [4], in [5], in assay [6] and in assay [7] was “inactive” throughout. Besides, the Potency result in [8], in assay [9], in [10], in assay [20], in assay [16] and in assay [17] was “inactive” each time. The Potency entry in [18] and in [19] was “inactive” each time. Further, the Potency in [2] is 8.45 µM (active).
Consider `COCCCOc1ccnc(CS(=O)c2nc3ccccc3[nH]2)c1C` (configuration not stated), for which the Potency result in assay [1], in assay [3], in assay [4], in assay [5], in [6] and in [7] was “inactive” each time. Besides, the Potency entry in [8], in [9], in assay [10], in assay [20], in [14] and in [15] was “inactive” throughout. Besides, the Potency result in [16], in [17], in assay [18] and in assay [19] was “inactive” each time. For the same molecule, the Potency in assay [2] was 30.5 µM (active).
Regarding `CCOC(=O)CN`, the Potency result in [1], in [2], in assay [3], in assay [4], in [5] and in assay [6] was “inactive” each time. Moreover, the Potency entry in [7], in assay [8], in assay [9], in assay [10], in [20] and in assay [11] was “inactive” throughout. The Potency result in assay [12], in assay [13], in [14], in assay [15], in assay [16] and in assay [18] was “inactive” throughout. Moreover, the Potency entry in assay [19] was “inactive”.
On to `O=C1CCN(c2ccccc2)N1`, for which the Potency result in assay [1], in assay [2], in assay [3], in assay [4], in assay [5] and in assay [6] was “inactive” each time. For the same molecule, the Potency entry in [7], in [8], in assay [9], in [10], in assay [20] and in assay [11] was “inactive” throughout. For the same molecule, the Potency result in assay [12], in [13], in assay [14], in assay [16], in assay [18] and in assay [19] was “inactive” each time.
Turning to `Cc1cnccn1`, the Potency result in [1], in assay [2], in assay [3], in [4], in assay [5] and in assay [6] was “inactive” each time. The Potency entry in [7], in assay [8], in assay [9], in assay [10], in [20] and in assay [11] was “inactive” throughout. The Potency result in assay [13], in [14], in [15], in [18] and in assay [19] was “inactive” each time.
For `Cc1cccc2cccnc12`, the Potency result in assay [1], in assay [2], in assay [3], in [4], in assay [5] and in assay [6] was “inactive” each time. Moreover, the Potency entry in [7], in [8], in [9], in assay [10], in assay [20] and in assay [12] was “inactive” each time. The Potency result in assay [13], in [14], in assay [15], in assay [16], in assay [18] and in [19] was “inactive” in each case.

Source of the values: PubChem BioAssay (Tox21).
